# Results reported in PubChem BioAssay (Tox21).
# Results filed as inconclusive are left out. A call without a number means that no potency is given here. Activity calls are given as the source filed them. Unless noted, the call rests on the fitted dose curve; in most records, active means well fitted curve in the direction sought with a large enough effect in the repeat runs; inconclusive means weak or mixed curves; inactive means no such curve, though single readings can be large; an effect the other way counts as inactive or inconclusive.
# Experiments:
# [1] = qHTS assay to identify small molecule agonists of the sonic hedgehog signaling (Shh) pathway (AID 1259368; calls by dose curve; further: nearly all actives have a fitted effect of over 15% in size; further: potency means the concentration at half of the fitted maximal effect)
# Summary of the method: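 Stable NIH/3T3 Gli1-Luc reporter clone; 24 hr cpd exposure after a 4 hr settling period; luminescence endpoint.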
# [2] = qHTS assay to identify small molecule antagonists of the sonic hedgehog signaling (Shh) pathway (AID 1259369; calls by dose curve; further: nearly all actives have a fitted effect of over 45% in size; further: potency means the concentration at half of the fitted maximal effect)
# Summary of the method: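 Gli1 transcriptional reporter (firefly Luc) in NIH/3T3 background, conditioned-medium activated. 24hr exposure, luminescence endpoint.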
# [3] = qHTS assay to identify small molecule agonists of the androgen receptor (AR) signaling pathway in the presence of an antagonist - cell viability counter screen (AID 1259379); further: nearly all actives have a fitted effect of over 25% in size; further: potency means the concentration at half of the fitted maximal effect
# Summary of the method: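 Counter screen for cell viability run in parallel with the AR agonist-mode luciferase assay. MDA-kb2 cells were co-treated with nilutamide (3.0uM final) and compounds, then incubated 16 hr at 37C, and CellTiter-Fluor fluorescence was measured.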
# [4] = qHTS assay to identify small molecule agonists of the estrogen receptor beta (ER-beta) signaling pathway - cell viability counter screen (AID 1259380); further: nearly all actives have a fitted effect of over 30% in size; further: potency means the concentration at half of the fitted maximal effect
# Summary of the method: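 In this qHTS counter screen, HEK293T cells carrying an ER-beta/UAS beta-lactamase reporter, grown in 2% charcoal-stripped FBS, received compound for 16 hr; ATP-based CellTiter-Glo luminescence was then read after 30 min at room temperature.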
# [5] = qHTS assay to identify small molecule antagonists of the estrogen receptor beta (ER-beta) signaling pathway - cell viability counter screen (AID 1259382); further: nearly all actives have a fitted effect of over 55% in size; further: potency means the concentration at half of the fitted maximal effect
# Summary of the method: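 HEK293T ER-beta-UAS-bla, 2% charcoal-stripped FBS; compounds + 1nM E2 16 hr 37C; CellTiter-Glo luminescence, 30 min RT.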
# [6] = molecular target: Thyrotropin receptor (Homo sapiens) (UniProt P16473); assay: qHTS assay to identify small molecule antagonists of the thyroid stimulating hormone receptor (TSHR) signaling pathway (AID 1259385; calls by dose curve; further: nearly all actives have a fitted effect of over 20% in size)
# Summary of the method: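 TSHR-HEK293 cells were plated and held 18 h at 37C/5% CO2, then given compound plus Ro20-1724 and stimulated with TSH at 1.5 ng/mL final. After 30 min at room temperature, cAMP was detected with cAMP-d2/anti-cAMP-cryptate (1 h) by fluorescence.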
# [7] = qHTS assay to identify small molecule agonists of the estrogen receptor alpha (ER-alpha) signaling pathway in the presence of an antagonist - cell viability counter screen (AID 1259386);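 further: cells exposed to compounds for 22 h at 37 °C before the viability read; nearly all actives have a fitted effect of over 30% in size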; further: potency means the concentration at half of the fitted maximal effect
# Summary of the method: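 Steps: 5-day stripped-FBS culture; seed and incubate 24hr; add ICI-182,780 (10.0nM final); pin 15-point compound titration; incubate 22hr at 37C; add CellTiter-Fluor at 21hr; read fluorescence.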
# [8] = qHTS assay to identify small molecule antagonists of the progesterone receptor (PR) signaling pathway - cell viability counter screen (AID 1346798); further: series mostly up to about 92 µM; nearly all actives have a fitted effect of over 50% in size
# Summary of the method: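 Counter screen for cytotoxicity: viability of PR-UAS-bla HEK293T cells was measured with CellTiter-Glo luminescence following 16 hr compound exposure in the presence of R5020.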
# [9] = qHTS assay to identify small molecule agonists of the progesterone receptor (PR) signaling pathway - cell viability counter screen (AID 1346799; calls by dose curve; further: nearly all actives have a fitted effect of over 45% in size)
# Summary of the method: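 Cells (PR-UAS-bla HEK293T) are plated at 3,000/well in 2% charcoal-stripped FBS medium, rested 6 hr, dosed and incubated 16 hr at 37C. CellTiter-Glo is then added and luminescence measured after 30 min at room temperature.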
# [10] = qHTS assay to identify small molecule antagonists of the TGF-beta/Smad signaling pathway - cell viability counter screen (AID 1346824); further: nearly all actives have a fitted effect of over 50% in size
# Summary of the method: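 SBE-bla HEK 293T cells were plated overnight at 37 C, then given compounds in DMSO plus TGF-beta1 (added as 0.25 ng/mL solution) for 5 hr. After the bla read, CellTiter-Glo was added to the same wells and luminescence read after 30 min at room temperature.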
# [11] = qHTS assay to identify small molecule agonists of the TGF-beta/Smad signaling pathway - cell viability counter screen (AID 1346829); further: top concentration of the series differs between compounds; nearly all actives have a fitted effect of over 45% in size
# Summary of the method: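 Tox21 qHTS format: SBE-bla HEK 293T cells treated with DMSO-dissolved compounds for 5 hr; CellTiter-Glo luminescence after 30 min at room temperature.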
# [12] = qHTS assay to identify small molecule agonists of the TGF-beta/Smad signaling pathway (AID 1346859; active means well fitted activation curve with a large enough effect in the signal ratio in the repeat runs, not every such curve was filed as active; the % refers to the signal ratio; further: series mostly up to about 77 µM)
# Summary of the method: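 Reporter line: HEK 293T with stably integrated SBE-controlled beta-lactamase. Compound exposure lasts 5 hr at 37 C and 5% CO2; substrate loading follows for 2 hr at room temperature, with emission read at 460 and 530 nm.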
# [13] = molecular target: Thyrotropin-releasing hormone receptor (Homo sapiens) (UniProt P34981); assay: qHTS assay to identify small molecule antagonists of the thyrotropin-releasing hormone receptor (TRHR) signaling pathway (AID 1346877; active means well fitted inhibition curve with a large enough effect in the repeat runs, not every such curve was filed as active; further: series mostly up to about 51 µM)
# Summary of the method: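 Human TRHR in HEK293 cells; inhibition of the intracellular calcium rise triggered by 1 nM TRH was followed by fluorescence over 3 min. Compounds were run at 15 concentrations, three replicates each.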
# [14] = molecular target: Estrogen receptor beta (Homo sapiens) (UniProt Q92731); assay: qHTS assay to identify small molecule antagonists of the estrogen receptor beta (ER-beta) signaling pathway (AID 1259378; active means well fitted inhibition curve with a large enough effect in the signal ratio in the repeat runs, not every such curve was filed as active; the % refers to the signal ratio)
# Summary of the method: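 ER-beta-UAS-bla HEK293T (GripTite) cells in 2% charcoal-stripped FBS medium were preincubated 6 hr at 37C, dosed with compound, then stimulated with 1 nM E2 (final) for 16 hr; beta-lactamase reporter read by B/G FRET fluorescence after 2 hr substrate loading.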
# [15] = molecular target: Progesterone receptor (Homo sapiens) (UniProt P06401); assay: qHTS assay to identify small molecule agonists of the progesterone receptor (PR) signaling pathway (AID 1346784; calls by dose curve; further: nearly all actives have a fitted effect of over 30% in size)
# Summary of the method: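 Cells (PR-UAS-bla HEK 293T, GripTite) were plated in assay medium containing 2% charcoal-stripped FBS and incubated 6 hr. Test compounds in DMSO were added for 16 hr at 37C. FRET substrate was then loaded for 2 hr at room temperature before fluorescence reading.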
# [16] = molecular target: Progesterone receptor (Homo sapiens) (UniProt P06401); assay: qHTS assay to identify small molecule antagonists of the progesterone receptor (PR) signaling pathway (AID 1346795; active means well fitted inhibition curve with a large enough effect in the signal ratio in the repeat runs, not every such curve was filed as active; the % refers to the signal ratio; further: potency means the concentration at half of the fitted maximal effect)
# Summary of the method: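 Antagonist mode: compounds tested against 1 nM (final) promegestone stimulation in HEK293T cells expressing PR-UAS-bla reporter, 16 hr at 37C, 5% CO2; beta-lactamase activity detected via B/G FRET substrate after 2 hr at room temperature.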
# [17] = molecular target: Estrogen receptor (Homo sapiens) (UniProt P03372); assay: qHTS assay to identify small molecule agonists of the estrogen receptor alpha (ER-alpha) signaling pathway in the presence of an antagonist (AID 1259383; calls by dose curve; further: top concentration of the series differs between compounds; nearly all actives have a fitted effect of over 15% in size)
# Summary of the method: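 ER-alpha agonism measured under antagonist challenge: 10.0nM ICI-182,780 (final) plus compound, 15 concentrations, 22hr, VM7Luc4E2 ERE-luciferase cells. Read by luminescence.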
# [18] = qHTS assay to identify small molecule agonists or antagonists of the thyroid stimulating hormone receptor (TSHR) signaling pathway - wild type cell line counter screen (AID 1259384; calls by dose curve)
# Summary of the method: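 Wild-type HEK293 cells were plated 18 h at 37 C/5% CO2, pin-dosed with compound plus Ro20-1724 medium, held 30 min at room temperature, then given cAMP-d2 and anti-cAMP-cryptate; fluorescence was read after 1 h. Fifteen concentrations, triplicate.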
# [19] = molecular target: Androgen receptor (Homo sapiens) (UniProt P10275); assay: qHTS assay to identify small molecule agonists of the androgen receptor (AR) signaling pathway in the presence of an antagonist (AID 1259381; calls by dose curve; further: nearly all actives have a fitted effect of over 15% in size; further: potency means the concentration at half of the fitted maximal effect)
# Summary of the method: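 AR antagonist background: nilutamide 3.0uM final. Cell line: MDA-kb2, MMTV-driven luciferase, responsive to both AR and GR. Exposure 16hr, 37C, no CO2; ONE-Glo luminescence.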
# [20] = molecular target: Estrogen receptor beta (Homo sapiens) (UniProt Q92731); assay: qHTS assay to identify small molecule agonists of the estrogen receptor beta (ER-beta) signaling pathway (AID 1259377; active means well fitted activation curve with a large enough effect in the signal ratio in the repeat runs, not every such curve was filed as active; the % refers to the signal ratio)
# Summary of the method: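 Agonist mode cell assay in GripTite HEK293T cells expressing an ER-beta fusion that drives beta-lactamase from an Upstream Activator Sequence; 16 hr compound exposure at 37C, then 2 h LiveBLAzer B/G FRET substrate at room temperature, fluorescence read-out.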
# Chain of Thyrotropin-releasing hormone receptor (Homo sapiens) (P34981 whole entry, looked up): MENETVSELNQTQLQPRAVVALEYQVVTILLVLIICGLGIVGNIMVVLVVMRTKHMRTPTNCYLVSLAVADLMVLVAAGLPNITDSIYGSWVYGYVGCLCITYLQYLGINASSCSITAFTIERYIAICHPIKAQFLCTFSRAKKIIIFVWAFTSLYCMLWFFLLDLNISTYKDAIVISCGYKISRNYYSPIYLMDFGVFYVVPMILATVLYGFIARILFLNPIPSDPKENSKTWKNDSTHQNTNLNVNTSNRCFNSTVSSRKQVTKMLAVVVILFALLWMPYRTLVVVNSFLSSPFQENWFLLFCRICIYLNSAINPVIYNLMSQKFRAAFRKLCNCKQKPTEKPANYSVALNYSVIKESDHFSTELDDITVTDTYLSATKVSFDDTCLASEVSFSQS
# Chain of Progesterone receptor (Homo sapiens) (P06401 whole entry, looked up): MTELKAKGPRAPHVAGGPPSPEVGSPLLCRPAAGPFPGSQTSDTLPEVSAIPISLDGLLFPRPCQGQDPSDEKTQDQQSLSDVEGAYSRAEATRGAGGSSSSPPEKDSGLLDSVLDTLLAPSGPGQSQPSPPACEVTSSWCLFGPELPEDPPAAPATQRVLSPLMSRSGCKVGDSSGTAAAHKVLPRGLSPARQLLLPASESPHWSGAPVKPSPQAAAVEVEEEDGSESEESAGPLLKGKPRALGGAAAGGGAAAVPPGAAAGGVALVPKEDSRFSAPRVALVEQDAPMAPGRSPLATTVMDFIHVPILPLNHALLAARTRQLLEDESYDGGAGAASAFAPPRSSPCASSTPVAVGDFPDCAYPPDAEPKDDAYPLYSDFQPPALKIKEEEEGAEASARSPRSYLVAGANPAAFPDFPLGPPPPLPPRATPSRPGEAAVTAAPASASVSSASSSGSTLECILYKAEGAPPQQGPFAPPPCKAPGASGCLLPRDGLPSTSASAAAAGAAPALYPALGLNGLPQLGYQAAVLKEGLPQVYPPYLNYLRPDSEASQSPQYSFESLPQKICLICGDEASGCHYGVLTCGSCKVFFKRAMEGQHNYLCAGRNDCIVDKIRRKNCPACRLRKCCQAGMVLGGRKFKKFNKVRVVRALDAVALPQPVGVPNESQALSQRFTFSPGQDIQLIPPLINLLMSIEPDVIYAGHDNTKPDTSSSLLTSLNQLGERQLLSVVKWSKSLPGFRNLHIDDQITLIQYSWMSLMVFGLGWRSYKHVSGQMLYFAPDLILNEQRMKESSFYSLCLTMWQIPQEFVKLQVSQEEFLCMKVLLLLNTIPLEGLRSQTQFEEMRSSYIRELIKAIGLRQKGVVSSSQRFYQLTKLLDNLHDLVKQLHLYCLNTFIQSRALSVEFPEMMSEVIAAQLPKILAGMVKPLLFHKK
# Chain of Thyrotropin receptor (Homo sapiens) (P16473 whole entry, looked up): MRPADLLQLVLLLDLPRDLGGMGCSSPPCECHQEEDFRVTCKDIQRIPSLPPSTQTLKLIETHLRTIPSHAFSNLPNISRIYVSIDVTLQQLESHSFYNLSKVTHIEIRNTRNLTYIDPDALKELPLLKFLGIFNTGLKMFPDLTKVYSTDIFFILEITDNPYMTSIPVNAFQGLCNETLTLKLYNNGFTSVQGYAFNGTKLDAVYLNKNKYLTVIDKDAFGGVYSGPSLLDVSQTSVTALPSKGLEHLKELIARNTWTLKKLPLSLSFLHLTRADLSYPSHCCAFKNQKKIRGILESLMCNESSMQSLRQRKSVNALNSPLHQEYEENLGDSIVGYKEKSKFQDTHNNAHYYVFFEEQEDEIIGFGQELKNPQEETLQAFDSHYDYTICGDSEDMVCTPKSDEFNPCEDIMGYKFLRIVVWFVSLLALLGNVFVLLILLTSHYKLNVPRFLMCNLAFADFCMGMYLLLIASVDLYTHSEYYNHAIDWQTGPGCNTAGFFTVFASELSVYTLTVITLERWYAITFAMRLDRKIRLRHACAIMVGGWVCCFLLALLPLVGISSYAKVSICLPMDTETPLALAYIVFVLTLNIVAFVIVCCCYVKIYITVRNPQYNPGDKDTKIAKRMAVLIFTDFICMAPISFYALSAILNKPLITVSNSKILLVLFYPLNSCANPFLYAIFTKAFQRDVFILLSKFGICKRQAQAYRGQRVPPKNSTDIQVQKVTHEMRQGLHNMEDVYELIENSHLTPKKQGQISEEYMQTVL
# Chain of Estrogen receptor (Homo sapiens) (P03372 whole entry, looked up): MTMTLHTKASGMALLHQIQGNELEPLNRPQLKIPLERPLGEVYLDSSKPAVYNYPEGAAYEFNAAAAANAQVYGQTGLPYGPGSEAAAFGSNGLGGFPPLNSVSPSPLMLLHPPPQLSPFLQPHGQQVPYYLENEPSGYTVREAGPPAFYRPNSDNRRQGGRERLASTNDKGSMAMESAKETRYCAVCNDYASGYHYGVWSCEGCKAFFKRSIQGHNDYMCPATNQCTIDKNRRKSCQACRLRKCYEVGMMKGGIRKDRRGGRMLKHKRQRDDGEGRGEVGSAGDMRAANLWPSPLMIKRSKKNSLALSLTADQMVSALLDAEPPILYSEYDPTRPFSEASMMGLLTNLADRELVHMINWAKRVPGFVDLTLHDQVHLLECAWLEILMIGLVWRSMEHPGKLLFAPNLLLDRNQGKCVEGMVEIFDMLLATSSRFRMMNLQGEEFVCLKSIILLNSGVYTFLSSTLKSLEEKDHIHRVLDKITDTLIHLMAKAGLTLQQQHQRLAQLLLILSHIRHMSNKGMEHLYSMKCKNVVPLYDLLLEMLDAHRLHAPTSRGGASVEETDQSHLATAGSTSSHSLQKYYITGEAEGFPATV
# Chain of Androgen receptor (Homo sapiens) (P10275 whole entry, looked up): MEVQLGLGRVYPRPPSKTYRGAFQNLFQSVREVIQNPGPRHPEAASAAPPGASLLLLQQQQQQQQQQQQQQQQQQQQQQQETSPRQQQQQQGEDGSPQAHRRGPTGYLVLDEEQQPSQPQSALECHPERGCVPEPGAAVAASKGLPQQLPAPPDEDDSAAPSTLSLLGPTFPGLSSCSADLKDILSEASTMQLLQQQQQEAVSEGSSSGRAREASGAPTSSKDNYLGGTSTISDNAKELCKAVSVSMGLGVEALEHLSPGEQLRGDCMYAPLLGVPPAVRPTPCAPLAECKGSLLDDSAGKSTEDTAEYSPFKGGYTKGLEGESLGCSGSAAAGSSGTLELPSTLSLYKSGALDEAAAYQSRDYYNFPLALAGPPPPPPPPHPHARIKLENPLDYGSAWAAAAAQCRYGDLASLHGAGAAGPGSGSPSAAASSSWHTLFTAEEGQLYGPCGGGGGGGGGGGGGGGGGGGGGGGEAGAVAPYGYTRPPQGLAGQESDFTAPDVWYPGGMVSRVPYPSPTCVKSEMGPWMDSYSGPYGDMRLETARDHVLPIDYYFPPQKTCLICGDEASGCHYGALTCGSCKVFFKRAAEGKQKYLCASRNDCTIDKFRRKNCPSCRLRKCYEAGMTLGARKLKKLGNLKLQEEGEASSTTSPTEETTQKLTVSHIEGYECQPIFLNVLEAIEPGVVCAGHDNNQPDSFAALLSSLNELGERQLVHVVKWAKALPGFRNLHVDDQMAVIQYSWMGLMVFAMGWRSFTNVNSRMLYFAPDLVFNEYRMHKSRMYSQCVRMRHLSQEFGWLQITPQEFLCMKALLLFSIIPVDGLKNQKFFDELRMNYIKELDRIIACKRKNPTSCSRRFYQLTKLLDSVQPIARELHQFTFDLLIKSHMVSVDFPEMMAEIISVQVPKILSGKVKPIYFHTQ
# Chain of Estrogen receptor beta (Homo sapiens) (Q92731 whole entry, looked up, the tested form may be a part): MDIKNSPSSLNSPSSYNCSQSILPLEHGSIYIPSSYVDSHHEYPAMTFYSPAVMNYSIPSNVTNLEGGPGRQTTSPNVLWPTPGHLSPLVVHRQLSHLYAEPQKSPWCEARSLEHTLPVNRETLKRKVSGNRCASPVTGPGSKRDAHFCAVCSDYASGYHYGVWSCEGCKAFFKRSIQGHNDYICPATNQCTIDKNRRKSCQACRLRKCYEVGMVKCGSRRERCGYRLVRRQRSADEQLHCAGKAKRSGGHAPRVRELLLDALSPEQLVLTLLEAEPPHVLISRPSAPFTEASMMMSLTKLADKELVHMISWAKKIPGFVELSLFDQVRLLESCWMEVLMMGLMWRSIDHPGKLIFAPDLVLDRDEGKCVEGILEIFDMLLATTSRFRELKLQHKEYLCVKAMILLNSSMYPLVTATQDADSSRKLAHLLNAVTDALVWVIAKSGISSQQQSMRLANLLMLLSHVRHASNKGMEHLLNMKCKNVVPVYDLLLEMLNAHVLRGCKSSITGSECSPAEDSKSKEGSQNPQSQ
Structure (SMILES),Potency [1],Potency [2],Potency [3],Potency [4],Potency [5],Potency [6],Potency [7],Potency [8],Potency [9],outcome [10],outcome [11],outcome [12],outcome [13],Potency [14],Potency [15],Potency [16],Potency [17],outcome [18],Potency [19],Potency [20]
CC1=CC(=O)CC(C)(C)C1(O)/C=C/C(C)=C\C(=O)O (configuration not stated),inactive,inactive,inactive,inactive,inactive,inactive,inactive,inactive,inactive,inactive,inactive,inactive,inactive,,,,,,,
CCOC(=O)c1ccccc1OC,inactive,inactive,inactive,inactive,inactive,inactive,,inactive,inactive,inactive,,inactive,inactive,inactive,inactive,inactive,,,,
N#C[C@@H]1C[C@@H]2C[C@@H]2N1C(=O)[C@@H](N)C12CC3CC(CC(O)(C3)C1)C2,inactive,inactive,inactive,inactive,inactive,,inactive,inactive,inactive,inactive,inactive,inactive,,,inactive,inactive,inactive,inactive,,
CCC(C)(O)CCC=C(C)C (configuration not stated),inactive,inactive,inactive,inactive,inactive,inactive,inactive,,inactive,inactive,inactive,inactive,inactive,,inactive,inactive,inactive,inactive,,
COC(=O)CC(=O)C(C)(C)C,inactive,inactive,inactive,,,inactive,,,,inactive,inactive,inactive,,,inactive,,inactive,,,
NC(=O)Cn1c(=O)cc(CCN2CCN(c3nccc4sccc34)CC2)c2ccc(F)cc21,inactive,4.86 µM (active),,,inactive,,,,,inactive,inactive,,inactive,,inactive,inactive,inactive,,,
CCCCC1C(=O)N(c2ccccc2)N(c2ccc(O)cc2)C1=O (configuration not stated),inactive,7.5 µM (active),,23.7 µM (active),29.8 µM (active),,inactive,,,inactive,,,,,,,,,inactive,
CO[Si](C)(OC)OC,inactive,,inactive,inactive,inactive,inactive,inactive,inactive,inactive,inactive,inactive,inactive,inactive,inactive,,inactive,inactive,inactive,,inactive
O=C(NCCCN1CCOCC1)c1ccc(Cl)cc1,inactive,inactive,inactive,inactive,,inactive,inactive,inactive,inactive,inactive,inactive,inactive,,,inactive,inactive,inactive,inactive,,
CC(C)(C)C(=O)O,inactive,,inactive,inactive,inactive,inactive,inactive,,inactive,inactive,,inactive,inactive,inactive,inactive,inactive,,inactive,,inactive
CCCCCCCCCCOS(=O)(=O)O,inactive,inactive,inactive,,inactive,inactive,inactive,,,inactive,inactive,inactive,,,inactive,inactive,inactive,inactive,,
COc1ccccc1N=Nc1c(S(=O)(=O)O)cc2cc(S(=O)(=O)O)cc(NC(C)=O)c2c1O,inactive,,25.7 µM (active),inactive,inactive,,,inactive,inactive,inactive,inactive,inactive,inactive,inactive,,inactive,,,,inactive
CC(C)C(OC(=O)c1ccccc1)C(C)(C)COC(=O)c1ccccc1 (configuration not stated),inactive,inactive,inactive,,inactive,inactive,,,,inactive,inactive,inactive,,,inactive,19.3 µM (active),,,,
CC1C2CC(CC2C2CCCC(O)C2)C1(C)C (configuration not stated),inactive,inactive,inactive,,,inactive,inactive,,inactive,inactive,,inactive,,,,,,,,
Fc1ccccc1[C@@H](F)COC1CCC(Nc2ncnc3[nH]ncc23)CC1 (some centres not stated),inactive,12.2 µM (active),,68.6 µM (active),,,,,,inactive,inactive,,inactive,,,27.3 µM (active),,,inactive,
CC1=C(/C=C/C(C)=C\C=C\C(C)=C\C(=O)O)C(C)(C)CCC1,8.63 µM (active),inactive,,,,,,inactive,,inactive,inactive,,,,,,inactive,,,
O=C(O)c1c(O)c(-c2ccccc2)nc2ccccc12,inactive,inactive,inactive,,,inactive,,,inactive,inactive,inactive,inactive,,,inactive,,inactive,inactive,inactive,
CCc1cccc(N(C)C(N)=Nc2cccc3ccccc23)c1,inactive,,inactive,2.66 µM (active),inactive,,inactive,inactive,inactive,inactive,inactive,inactive,,inactive,,inactive,,inactive,inactive,inactive
Cc1ccc(S(=O)(=O)NC2CCCCC2)cc1,inactive,,inactive,inactive,inactive,,,,,inactive,,inactive,,inactive,inactive,27.1 µM (active),inactive,inactive,,inactive
CC(=O)[C@H]1CC[C@H]2[C@@H]3C[C@H](C)C4=CC(=O)CC[C@]4(C)[C@H]3[C@@H](O)C[C@]12C,inactive,,inactive,inactive,inactive,,inactive,,,inactive,,inactive,inactive,inactive,,,,inactive,0.0841 µM (active),inactive
O=C(N/N=C/c1ccc([N+](=O)[O-])o1)c1ccc(O)cc1,inactive,11.9 µM (active),11.9 µM (active),,inactive,inactive,29.8 µM (active),inactive,,inactive,,inactive,inactive,,,,inactive,inactive,inactive,
